The source of these data is ChEMBL document CHEMBL1961873, “Compounds: GSK PKIS; Assays: Nanosyn kinase panel” (2012).

Experiment [1] concerns the target Serine/threonine-protein kinase pim-2 (Homo sapiens) (UniProt Q9P1W9). Conditions: at 1 µM.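 Also: each value is a mean of the inhibition measurements against the kinase.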
The target in experiment [2] is Serine/threonine-protein kinase pim-3 (Homo sapiens) (UniProt Q86V86). Conditions: at 0.1 µM.
Experiment [3] has the same target. Conditions: at 1 µM.
Experiment [4] deals with T1, MAP kinase-activated protein kinase 5 (Homo sapiens) (UniProt Q8IW41).
T1 sequence (whole entry): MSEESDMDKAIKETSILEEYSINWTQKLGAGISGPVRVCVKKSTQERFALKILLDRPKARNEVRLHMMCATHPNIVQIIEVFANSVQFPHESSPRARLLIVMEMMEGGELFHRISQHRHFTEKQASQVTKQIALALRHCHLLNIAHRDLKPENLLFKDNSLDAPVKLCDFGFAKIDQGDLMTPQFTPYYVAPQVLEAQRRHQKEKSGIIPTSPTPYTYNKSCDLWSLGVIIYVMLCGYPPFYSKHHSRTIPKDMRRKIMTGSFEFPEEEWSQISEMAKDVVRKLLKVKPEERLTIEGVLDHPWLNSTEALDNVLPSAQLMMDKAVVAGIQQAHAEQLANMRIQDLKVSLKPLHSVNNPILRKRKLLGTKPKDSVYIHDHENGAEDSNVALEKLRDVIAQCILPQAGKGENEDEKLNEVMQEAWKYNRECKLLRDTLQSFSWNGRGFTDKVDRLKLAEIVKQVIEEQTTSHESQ
Conditions: at 0.1 µM.

The target in experiment [5] is T1, MAP kinase-activated protein kinase 5 (Homo sapiens). Conditions: at 1 µM.
Experiment [6] has as its target Serine/threonine-protein kinase SIK1 (Homo sapiens) (UniProt P57059). To be noted: at 0.1 µM.
The target is the same in experiment [7]. To be noted: at 1 µM.
Experiment [8] has as its target Serine/threonine-protein kinase SIK2 (Homo sapiens) (UniProt Q9H0K1). Conditions: at 0.1 µM.
The target is the same in experiment [9]. Conditions: at 1 µM.
The target of experiment [10] is T2, Serine/threonine-protein kinase TBK1 (Homo sapiens) (UniProt Q9UHD2).
T2 sequence (whole entry): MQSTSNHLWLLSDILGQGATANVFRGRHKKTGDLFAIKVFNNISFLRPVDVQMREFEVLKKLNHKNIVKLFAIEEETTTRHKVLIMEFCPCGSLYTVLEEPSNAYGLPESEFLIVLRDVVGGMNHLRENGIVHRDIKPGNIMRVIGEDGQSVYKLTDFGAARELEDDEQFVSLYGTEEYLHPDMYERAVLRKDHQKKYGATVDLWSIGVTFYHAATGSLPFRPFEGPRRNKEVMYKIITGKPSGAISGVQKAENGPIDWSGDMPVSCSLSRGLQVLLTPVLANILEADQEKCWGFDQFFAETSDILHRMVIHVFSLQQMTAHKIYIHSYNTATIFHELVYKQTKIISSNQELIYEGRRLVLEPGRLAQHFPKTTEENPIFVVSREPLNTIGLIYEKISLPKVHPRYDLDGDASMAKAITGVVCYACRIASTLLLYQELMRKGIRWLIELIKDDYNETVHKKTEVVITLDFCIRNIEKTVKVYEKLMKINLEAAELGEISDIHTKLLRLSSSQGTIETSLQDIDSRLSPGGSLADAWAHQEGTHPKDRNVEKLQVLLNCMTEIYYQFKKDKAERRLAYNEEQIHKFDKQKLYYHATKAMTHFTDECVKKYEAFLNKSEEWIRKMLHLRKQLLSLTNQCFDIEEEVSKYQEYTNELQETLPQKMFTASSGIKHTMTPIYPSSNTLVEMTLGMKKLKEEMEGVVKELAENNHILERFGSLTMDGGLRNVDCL
To be noted: at 0.1 µM.

Experiment [11] concerns the target T2, Serine/threonine-protein kinase TBK1 (Homo sapiens). To be noted: at 1 µM.
Experiment [12] deals with T3, Testis-specific serine/threonine-protein kinase 1 (Homo sapiens) (UniProt Q9BXA7).
T3 sequence (whole entry): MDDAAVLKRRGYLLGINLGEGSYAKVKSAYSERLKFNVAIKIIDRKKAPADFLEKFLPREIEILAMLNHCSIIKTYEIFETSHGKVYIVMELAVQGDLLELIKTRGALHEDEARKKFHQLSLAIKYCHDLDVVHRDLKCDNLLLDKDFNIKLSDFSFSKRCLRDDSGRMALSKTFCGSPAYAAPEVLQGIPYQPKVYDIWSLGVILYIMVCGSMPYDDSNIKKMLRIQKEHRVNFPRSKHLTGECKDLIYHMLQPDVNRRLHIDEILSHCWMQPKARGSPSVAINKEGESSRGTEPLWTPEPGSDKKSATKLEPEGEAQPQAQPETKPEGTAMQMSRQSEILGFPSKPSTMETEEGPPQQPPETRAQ
To be noted: at 0.1 µM.

Experiment [13] concerns the target T3, Testis-specific serine/threonine-protein kinase 1 (Homo sapiens). To be noted: at 1 µM.
For experiment [14], the target named is T4, Testis-specific serine/threonine-protein kinase 2 (Homo sapiens) (UniProt Q96PF2).
T4 sequence (whole entry): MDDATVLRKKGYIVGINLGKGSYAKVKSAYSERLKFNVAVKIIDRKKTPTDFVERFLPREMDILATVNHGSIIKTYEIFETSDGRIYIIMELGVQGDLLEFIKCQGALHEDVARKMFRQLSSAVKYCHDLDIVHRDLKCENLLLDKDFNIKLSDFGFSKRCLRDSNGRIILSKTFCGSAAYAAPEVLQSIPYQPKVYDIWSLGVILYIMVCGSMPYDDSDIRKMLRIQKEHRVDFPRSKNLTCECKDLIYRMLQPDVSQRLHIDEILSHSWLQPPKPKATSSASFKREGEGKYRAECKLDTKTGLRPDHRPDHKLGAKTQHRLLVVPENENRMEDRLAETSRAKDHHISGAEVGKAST
To be noted: at 0.1 µM.

Experiment [15] concerns the target T4, Testis-specific serine/threonine-protein kinase 2 (Homo sapiens). Conditions: at 1 µM.
The target in experiment [16] is Casein kinase I isoform alpha (Homo sapiens) (UniProt P48729). Conditions: at 0.1 µM.
Sequence of Casein kinase I isoform alpha (Homo sapiens) (P48729 2-337 limits assumed): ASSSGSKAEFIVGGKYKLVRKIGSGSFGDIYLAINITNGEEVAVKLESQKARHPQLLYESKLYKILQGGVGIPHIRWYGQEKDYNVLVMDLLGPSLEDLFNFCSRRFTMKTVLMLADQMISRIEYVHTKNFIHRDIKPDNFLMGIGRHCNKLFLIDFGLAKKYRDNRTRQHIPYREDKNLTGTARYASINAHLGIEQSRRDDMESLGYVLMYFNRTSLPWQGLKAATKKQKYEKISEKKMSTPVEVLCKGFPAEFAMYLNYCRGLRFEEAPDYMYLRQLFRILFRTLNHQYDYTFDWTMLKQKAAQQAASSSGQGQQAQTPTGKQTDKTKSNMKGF
For experiment [17] the target is unchanged. Conditions: at 1 µM.
Experiment [18] concerns the target Casein kinase I isoform gamma-1 (Homo sapiens) (UniProt Q9HCP0). Conditions: at 0.1 µM.
Experiment [19] has the same target. Conditions: at 1 µM.
In experiment [20] the target is Casein kinase I isoform gamma-2 (Homo sapiens) (UniProt P78368). Conditions: at 0.1 µM.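 Also: values are mean inhibition figures reported as part of the GSK PKIS dataset.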
Sequence of Casein kinase I isoform gamma-2 (Homo sapiens) (P78368 whole entry, looked up, canonical isoform): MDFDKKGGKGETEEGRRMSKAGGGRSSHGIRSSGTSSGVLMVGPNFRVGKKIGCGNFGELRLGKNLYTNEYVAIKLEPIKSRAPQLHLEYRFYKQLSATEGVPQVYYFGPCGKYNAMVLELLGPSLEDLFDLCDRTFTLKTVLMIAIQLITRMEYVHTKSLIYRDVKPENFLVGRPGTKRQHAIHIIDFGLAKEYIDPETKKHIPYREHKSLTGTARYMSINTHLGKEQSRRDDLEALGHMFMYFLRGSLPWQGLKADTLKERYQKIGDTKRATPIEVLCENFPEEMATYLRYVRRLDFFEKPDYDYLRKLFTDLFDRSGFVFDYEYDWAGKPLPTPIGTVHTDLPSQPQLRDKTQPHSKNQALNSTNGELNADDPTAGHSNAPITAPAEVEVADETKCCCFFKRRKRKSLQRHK

One may read the inhibition as the change of the read-out against control, counted positive when it falls.

Sequence of Serine/threonine-protein kinase SIK2 (Homo sapiens) (Q9H0K1 whole entry, looked up): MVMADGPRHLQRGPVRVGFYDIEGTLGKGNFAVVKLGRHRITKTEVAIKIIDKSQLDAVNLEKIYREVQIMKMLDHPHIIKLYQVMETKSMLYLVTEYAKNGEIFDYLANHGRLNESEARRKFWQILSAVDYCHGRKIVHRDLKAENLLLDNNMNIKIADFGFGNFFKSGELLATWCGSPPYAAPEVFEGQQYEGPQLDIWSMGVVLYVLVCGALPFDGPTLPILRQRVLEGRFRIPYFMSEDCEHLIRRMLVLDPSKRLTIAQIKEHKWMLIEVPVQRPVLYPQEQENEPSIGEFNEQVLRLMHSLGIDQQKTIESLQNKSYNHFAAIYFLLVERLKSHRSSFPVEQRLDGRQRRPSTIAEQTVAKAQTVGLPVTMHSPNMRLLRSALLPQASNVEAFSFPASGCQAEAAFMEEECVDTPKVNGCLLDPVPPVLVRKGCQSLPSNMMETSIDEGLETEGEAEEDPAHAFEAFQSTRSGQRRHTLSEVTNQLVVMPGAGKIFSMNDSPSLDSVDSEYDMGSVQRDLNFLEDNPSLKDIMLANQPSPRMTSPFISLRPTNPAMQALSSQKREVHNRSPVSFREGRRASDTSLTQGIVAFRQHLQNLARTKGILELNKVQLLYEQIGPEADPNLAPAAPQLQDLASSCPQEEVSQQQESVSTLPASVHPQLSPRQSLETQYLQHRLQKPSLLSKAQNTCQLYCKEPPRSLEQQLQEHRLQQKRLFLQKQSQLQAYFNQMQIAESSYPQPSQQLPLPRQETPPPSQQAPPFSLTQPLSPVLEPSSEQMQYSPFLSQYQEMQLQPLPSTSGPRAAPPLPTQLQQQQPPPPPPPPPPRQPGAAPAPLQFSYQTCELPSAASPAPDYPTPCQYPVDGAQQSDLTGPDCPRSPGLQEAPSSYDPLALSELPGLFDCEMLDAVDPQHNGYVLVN
Sequence of Serine/threonine-protein kinase pim-2 (Homo sapiens) (Q9P1W9 whole entry, looked up): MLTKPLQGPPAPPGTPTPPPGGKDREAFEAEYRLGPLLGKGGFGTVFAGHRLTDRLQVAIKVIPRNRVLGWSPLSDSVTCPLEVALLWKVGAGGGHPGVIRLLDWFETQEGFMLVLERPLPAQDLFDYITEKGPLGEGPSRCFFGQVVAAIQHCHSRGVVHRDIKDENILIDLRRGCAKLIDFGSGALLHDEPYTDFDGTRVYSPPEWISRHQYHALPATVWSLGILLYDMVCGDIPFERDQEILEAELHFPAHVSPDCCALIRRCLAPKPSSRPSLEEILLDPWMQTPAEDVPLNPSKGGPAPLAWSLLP
Sequence of Serine/threonine-protein kinase SIK1 (Homo sapiens) (P57059 whole entry): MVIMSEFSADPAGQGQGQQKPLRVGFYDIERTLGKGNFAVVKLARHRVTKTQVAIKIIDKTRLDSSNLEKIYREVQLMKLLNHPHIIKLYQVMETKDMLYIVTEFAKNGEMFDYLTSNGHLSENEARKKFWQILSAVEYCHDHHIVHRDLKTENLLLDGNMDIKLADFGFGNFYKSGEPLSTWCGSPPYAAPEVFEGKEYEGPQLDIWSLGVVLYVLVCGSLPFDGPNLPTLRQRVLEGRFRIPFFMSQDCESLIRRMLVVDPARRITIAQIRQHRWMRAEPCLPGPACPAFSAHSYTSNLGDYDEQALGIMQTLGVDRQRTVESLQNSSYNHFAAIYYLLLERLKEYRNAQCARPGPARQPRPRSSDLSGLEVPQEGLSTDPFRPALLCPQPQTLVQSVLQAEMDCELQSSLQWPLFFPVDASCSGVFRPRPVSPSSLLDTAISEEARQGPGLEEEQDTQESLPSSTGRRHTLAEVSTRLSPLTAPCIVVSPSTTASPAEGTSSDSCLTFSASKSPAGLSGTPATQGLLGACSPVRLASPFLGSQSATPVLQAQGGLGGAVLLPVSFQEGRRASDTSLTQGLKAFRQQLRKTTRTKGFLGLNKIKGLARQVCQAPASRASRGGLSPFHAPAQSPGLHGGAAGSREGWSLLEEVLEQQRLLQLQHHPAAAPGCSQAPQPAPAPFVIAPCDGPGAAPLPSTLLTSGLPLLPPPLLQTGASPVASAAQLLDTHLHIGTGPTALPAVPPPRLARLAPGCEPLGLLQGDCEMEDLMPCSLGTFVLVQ
Sequence of Casein kinase I isoform gamma-1 (Homo sapiens) (Q9HCP0 whole entry, looked up, canonical isoform): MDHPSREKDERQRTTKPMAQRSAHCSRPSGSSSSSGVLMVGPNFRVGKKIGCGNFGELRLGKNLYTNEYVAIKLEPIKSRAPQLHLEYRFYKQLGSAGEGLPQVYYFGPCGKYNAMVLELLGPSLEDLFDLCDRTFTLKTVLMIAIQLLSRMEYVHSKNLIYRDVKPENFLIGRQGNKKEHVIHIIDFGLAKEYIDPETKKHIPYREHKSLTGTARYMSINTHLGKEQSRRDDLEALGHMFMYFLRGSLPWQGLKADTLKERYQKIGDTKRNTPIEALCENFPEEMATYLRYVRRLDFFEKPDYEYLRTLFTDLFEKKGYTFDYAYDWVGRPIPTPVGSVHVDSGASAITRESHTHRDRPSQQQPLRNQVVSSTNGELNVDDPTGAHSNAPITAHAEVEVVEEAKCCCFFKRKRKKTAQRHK

For `Fc1cccc(COc2ccc(Nc3ncnc4sc(-c5ccco5)cc34)cc2Cl)c1`, the inhibition was 0.73% in [1]; -1.54% in experiment [2]; -0.36% in experiment [3]; 0.95% in experiment [4]; 1.47% in experiment [5]; 2.24% in experiment [6]. Further, the inhibition in experiment [7] was 9.68%; in experiment [8], 3.95%; in experiment [9] it was 5.81%; in experiment [10], 0.55%; in experiment [11], 2.89%; in experiment [12], 2.79%. The inhibition in experiment [13] was found to be 3.11%; in experiment [14] it was 0.52%; in experiment [15], 2.23%; in experiment [16] it was 3.24%; in [17] it was 3.14%; in experiment [18], 4.55%. Besides, the inhibition turned out to be 4.42% in [19] and 4.05% in experiment [20].

As for `COc1ccc(-c2nn3ncccc3c2-c2ccnc(Nc3ccc4c(c3)OCCO4)n2)cc1`, the inhibition in experiment [1] is 1.11%; in experiment [2], 0.26%; in experiment [3] it was 2.15%; in [4], 0.05%; in experiment [5], -0.76%; in experiment [6], 1.35%. For the same molecule, the inhibition was 12.5% in experiment [7]; -0.55% in [8]; 6.1% in [9]; -0.73% in experiment [10]; 1.43% in [11]; -0.54% in experiment [12]. Also, the inhibition in experiment [13] was -0.16%; in experiment [14], 1.42%; in experiment [15] it was -0.78%; in experiment [16] it was 0%; in experiment [17], 3.14%; in experiment [18] it was 1.16%. In addition, the inhibition in [19] was determined as 3.57%; in experiment [20] it was 1.93%.

`CCCN(CCS(C)(=O)=O)Cc1ccc(-c2ccc3ncnc(Nc4ccc(OCc5cccc(F)c5)c(Cl)c4)c3c2)o1`: the inhibition in experiment [1] came to 0.55%; in [2] it was 0.79%; in [3], 1.71%; in [4], 0.4%; in [5], 0.36%; in [6], 5.69%. The inhibition in experiment [7] was found to be 6.39%; in experiment [8], 4.14%; in experiment [9] it was 7.64%; in experiment [10], 2.46%; in experiment [11], 5.16%; in [12] it was 2.58%. In addition, the inhibition was 1.44% in experiment [13]; 0.97% in experiment [14]; 0.36% in experiment [15]; 1.49% in experiment [16]; 3.77% in experiment [17]; 1.24% in experiment [18]. Moreover, the inhibition in experiment [19] worked out at 1.53%; in experiment [20], 0.76%.

For `NS(=O)(=O)c1ccc(N/N=C2\C(=O)Nc3ccc4ncccc4c32)cc1`, the inhibition is 9.88% in [1]; 1.09% in [2]; 12.5% in experiment [3]; 1.52% in experiment [4]; 8.94% in [5]; 2.74% in [6]. Besides, the inhibition is 31.3% in experiment [7]; -0.54% in [8]; 31.6% in experiment [9]; 7.16% in [10]; 50.4% in experiment [11]; 5.63% in [12]. For the same molecule, the inhibition in experiment [13] was determined as 34.9%; in experiment [14], 0.69%; in [15], 4.1%; in experiment [16], 4.04%; in experiment [17], 21.3%; in experiment [18], 2.39%. In addition, the values for the inhibition in experiment [19] and in experiment [20] were 8.12% and 1.41%, respectively.

As for `CNC(=O)c1cncc(/C=C/c2ccccc2Cl)c1`, the inhibition turned out to be 0.04% in experiment [1]; 3.4% in experiment [2]; 5.1% in [3]; 0.27% in experiment [4]; 1.73% in [5]; 2.02% in experiment [6]. Further, the inhibition in experiment [7] was 25.6%; in experiment [8], 2.24%; in experiment [9], 8.3%; in experiment [10], 0.45%; in experiment [11], 4.1%; in experiment [12], 0.22%. Further, the inhibition is 1.52% in [13]; -0.03% in experiment [14]; 2.91% in experiment [15]; 0.76% in experiment [16]; -0.31% in experiment [17]; 0.2% in [18]. Also, the inhibition in [19] is -0.31%; in experiment [20], 0.91%.

In the case of `CC(C)(CO)CNC(=O)c1ccc2c(c1)/C(=N/Nc1ccc(S(N)(=O)=O)cc1)C(=O)N2`, the inhibition in experiment [1] is 4.28%; in [2], 1.57%; in experiment [3], 14.2%; in experiment [4] it was -0.02%; in experiment [5] it was -0.16%; in experiment [6], 3.06%. In addition, the inhibition in [7] was 27.7%; in [8] it was -1.9%; in [9], 36%; in experiment [10] it was 21.7%; in experiment [11] it was 63.4%; in [12], 0.17%. Further, the inhibition in [13] is 11%; in [14] it was 0.45%; in [15], -0.69%; in [16] it was -1.33%; in experiment [17], 7.84%; in [18], 0.88%. For the same molecule, the inhibition stood at 4.11% in experiment [19] and 0.93% in experiment [20].
